{"source": "PubChem BioAssay AID2314", "about": "(National Center for Advancing Translational Sciences (NCATS), 2010)", "note": "In all, about 300,000 compounds went through this assay and about 37,000 (12%) were called active. Cut-off read from the data, not from the text of the source: active = max response mostly above about 13% (no sharp cut-off); inactive = mostly below about 14%. What follows is part of a selection rich in actives, with near analogues and random picks from the rest."}
{"experiment": "Cycloheximide Counterscreen for Small Molecule Inhibitors of Shiga Toxin; note: read at 38.3 µM for the half of the compounds with a filed dose; 0% is about no effect", "conditions": "cell reporter, cycloheximide protein synthesis inhibition counterscreen; hits give high values"}
{"smiles": "CCC(=O)N(CCc1ccccc1)Cc1cc2cc(C)ccc2[nH]c1=O", "max response": "-3.02% (inactive)"}
{"smiles": "O=C1Cc2ccccc2Sc2ccc(Cl)cc21", "max response": "7.71% (inactive)"}
{"smiles": "COc1ccc(N2CCN(S(=O)(=O)c3ccc4c(c3)NC(=O)C(C)C(=O)N4)CC2)cc1", "note": "(centres undefined)", "max response": "-1.38% (inactive)"}
{"smiles": "Cc1c(CC(=O)NCCCCCC(=O)O)c(=O)oc2cc3occ(-c4ccccc4)c3cc12", "max response": "-1.63% (inactive)"}
{"smiles": "COc1cc(NS(=O)(=O)c2ccccc2)ccc1-n1nc(C)cc1C", "max response": "-2.43% (inactive)"}
{"smiles": "CC(C)Sc1nnc([C@H](Cc2ccccc2)NC(=O)OC(C)(C)C)o1", "max response": "-2% (inactive)"}
{"smiles": "O=C(Nc1nnc(SCc2c(Cl)cccc2Cl)s1)C1CCCO1", "note": "(centres undefined)", "max response": "28% (active)"}
{"smiles": "N#Cc1ccc(C(=O)Nc2nc(-c3cccs3)c(C(=O)C(F)(F)F)s2)cc1", "max response": "0.458% (inactive)"}
{"smiles": "Cc1ccc(SCCC(=O)NCc2ccccn2)cc1", "max response": "-2.86% (inactive)"}
{"smiles": "Cc1nn(C)cc1CNC(=O)Nc1ccc(Cl)cc1", "max response": "21.8% (active)"}
{"smiles": "CC(C)(C)C(=O)OCc1nc(-c2ccc(O)c(O)c2)cs1", "max response": "5.11% (inactive)"}
{"smiles": "CCOC(=O)c1c(NC(=S)NC)sc2c1CCCC2", "max response": "20.2% (inactive)"}
{"smiles": "CCOC(=O)C1=C(O)/C(=C/c2ccc(OCC(=O)Nc3ccc(C)cc3)cc2)N=C1C", "max response": "-7% (inactive)"}
{"smiles": "O=C(CCN1C(=O)[C@@H]2Cc3ccccc3CN2C1=O)NCc1ccccc1", "max response": "-3.78% (inactive)"}
{"smiles": "COc1ccc(-c2nc3cc([N+](=O)[O-])ccc3o2)cc1OC", "max response": "24% (active)"}
{"smiles": "COC(=O)C1=C(C)NC2=C(C(=O)c3ccccc32)C1c1ccc(-c2ccc(C(=O)O)cc2)o1", "note": "(centres undefined)", "max response": "28.7% (active)"}
{"smiles": "COc1ccc(CC(=O)NC2CCSc3ccccc32)cc1OC", "note": "(centres undefined)", "max response": "2.51% (inactive)"}
{"smiles": "C/C(=N\\Nc1nc(Nc2ccccc2)nc(N2CCOCC2)n1)c1cccs1", "max response": "14.5% (inactive)"}
{"smiles": "CC(C)Cn1c(N2CCN(C(=O)/C=C/c3ccccc3)CC2)nc2ccccc21", "max response": "3.07% (inactive)"}
{"smiles": "O=C(N/N=C/c1cccnc1)c1ccc(NC(=O)c2ccc(F)cc2)cc1", "max response": "-1.26% (inactive)"}
{"smiles": "O=C(NCc1ccccn1)C1CCN(S(=O)(=O)c2ccc(Br)cc2)CC1", "max response": "5.38% (inactive)"}
{"smiles": "CN(CCC1CCOCC1)C(=O)CC1C(=O)NCCN1Cc1cccc(F)c1", "note": "(centres undefined)", "max response": "-2.83% (inactive)"}
{"smiles": "CCOC(=O)Cn1c(O)c(N=NC(=O)CNC(=O)Cc2ccccc2)c2ccccc21", "max response": "5.93% (inactive)"}
{"smiles": "COc1ccc(Br)cc1C(=O)Nc1cccc(C)c1C", "max response": "-3.3% (inactive)"}
{"smiles": "Cc1ccn(CCC(=O)N2c3ccccc3CC2C)n1", "note": "(centres undefined)", "max response": "-3.05% (inactive)"}
{"smiles": "Cc1cc(C)c(OCC(=O)N(Cc2cccs2)C2CCS(=O)(=O)C2)c(C)c1", "note": "(centres undefined)", "max response": "8.48% (inactive)"}
{"smiles": "Cc1cc(C)nc(SCC(=O)c2ccc(Cl)cc2)n1", "max response": "2.56% (inactive)"}
{"smiles": "O=C(COc1ccc([N+](=O)[O-])cc1)Nc1ccc(N2CCCC2)cc1", "max response": "-1.27% (inactive)"}
{"smiles": "O=C(c1ccc(Br)o1)N1CCN(CCOc2ccccc2)CC1", "max response": "-3.01% (inactive)"}
{"smiles": "COc1cccc(OCc2nnc3n2N=C(c2ccccc2)C(CC(=O)O)S3)c1", "note": "(centres undefined)", "max response": "9.69% (inactive)"}
{"smiles": "CN(C)CCN=c1cc(-c2ccccc2)oc2ccc(Cl)cc12", "max response": "23.6% (active)"}
{"smiles": "COC(=O)c1ccc(N2CCOCC2)c(NC(=O)c2ccc(Br)o2)c1", "max response": "-2.23% (inactive)"}
{"smiles": "CN(C)Cc1c(O)ccc2occ(C(O)c3ccccc3)c12", "note": "(centres undefined)", "max response": "17.6% (active)"}
{"smiles": "COc1ccc(NC(=O)[C@H](NC(=O)[C@@H]2Cc3ccccc3CN2)c2ccccc2)cc1", "max response": "-1.13% (inactive)"}
{"smiles": "CN(C)CCOC1c2ccccc2-c2ccccc21", "max response": "0.251% (inactive)"}
{"smiles": "CN(C)c1ccc(/C=N/NC(=O)C(O)c2ccc(Br)cc2)cc1", "note": "(centres undefined)", "max response": "8.48% (inactive)"}
{"smiles": "COc1ccccc1OCC(=O)O/N=C(\\N)c1ccccn1", "max response": "46.9% (active)"}
{"smiles": "O=S(=O)(NCC1CC1)c1ccc(F)c(Cl)c1", "max response": "0.9% (inactive)"}
{"smiles": "COc1ccc(-n2c(C)cc(C(=O)COC(=O)c3cc(OC)c(OC)cc3NC(=O)c3cccs3)c2C)cc1", "max response": "-3.59% (inactive)"}
{"smiles": "CC1CCN(S(=O)(=O)c2ccc3c(ccn3CC(=O)O)c2)CC1", "max response": "-6.07% (inactive)"}
{"smiles": "CC(=O)OCc1cc2cc(C)ccc2[nH]c1=O", "max response": "-2.45% (inactive)"}
{"smiles": "COc1ccc(-c2csc(NC(=O)COC(=O)c3ccc(Br)o3)n2)cc1", "max response": "33.7% (active)"}
{"smiles": "CCCCn1c(N)c(N(CCOC)C(=O)c2oc3ccc(OC)cc3c2C)c(=O)[nH]c1=O", "max response": "-2.73% (inactive)"}
{"smiles": "O=C(Cc1c(F)cccc1Cl)Nc1ncc([N+](=O)[O-])s1", "max response": "32.7% (active)"}
{"smiles": "FC(F)(F)c1nc(-c2ccccc2)ncc1-c1nnnn1-c1ccccc1", "max response": "-1.17% (inactive)"}
{"smiles": "S=C(NCc1cccs1)Nc1ccc(Cl)cc1", "max response": "13.8% (inactive)"}
{"smiles": "CN(CCN1CCOCC1)Cc1nc(-c2ccc3c(c2)OCO3)no1", "max response": "8.52% (inactive)"}
{"smiles": "Cc1ccc(NN=C2C(=O)OC(C)(C)OC2=O)c(C)c1", "max response": "52% (active)"}
{"smiles": "Cc1ccc(SCc2c(C(=O)N/N=C/C3CC=CCC3)nnn2-c2nonc2N)cc1", "note": "(centres undefined)", "max response": "-2.54% (inactive)"}
{"smiles": "CN(C)c1ccc(C2N(C)C(=O)c3ccccc3N2C)cc1", "note": "(centres undefined)", "max response": "-2.11% (inactive)"}
{"smiles": "COc1ccc(C(=O)C2CCCN(Cc3cccn3-c3ccccn3)C2)c(C)c1", "note": "(centres undefined)", "max response": "-2.02% (inactive)"}
{"smiles": "COC(=O)C1CCN(CC(N)=O)CC1", "max response": "-5.67% (inactive)"}
{"smiles": "CC(NC(=S)Nc1ccc(OC(F)F)cc1)c1ccc(F)cc1", "note": "(centres undefined)", "max response": "1.93% (inactive)"}
{"smiles": "CC(NC(=O)COc1ccc(-c2ccccc2)cc1)C1CCCO1", "note": "(centres undefined)", "max response": "1.81% (inactive)"}
{"smiles": "COC(=O)c1ccccc1NS(=O)(=O)c1ccc2[nH]c(=O)[nH]c2c1", "max response": "-1.95% (inactive)"}
{"smiles": "O=C(Cn1cnc2cc([N+](=O)[O-])ccc2c1=O)NC(=O)NCc1ccccc1", "max response": "5.35% (inactive)"}
{"smiles": "Cc1sc2ncn(CC(=O)NCCN(C)C)c(=O)c2c1S(=O)(=O)N1CCC(C)CC1", "max response": "7.86% (inactive)"}
{"smiles": "Cc1cc([N+](=O)[O-])ccc1NC(=O)C1CCCO1", "note": "(centres undefined)", "max response": "3.91% (inactive)"}
{"smiles": "CCN(CC)CCCNC(=O)CCn1nc(-c2ccc(Cl)cc2)ccc1=O", "max response": "-2.58% (inactive)"}
{"smiles": "O=C(Nc1ccc(S(=O)(=O)N2CCCCCC2)cc1)c1c(F)cccc1F", "max response": "16.3% (active)"}
{"smiles": "Cc1ccc(-c2noc(CNC(=O)c3ccoc3C)n2)cc1", "max response": "11% (inactive)"}
{"smiles": "O=C(O)c1ccccc1-c1ccccc1C(=O)Nc1cccc2ccccc12", "max response": "-3.02% (inactive)"}
{"smiles": "CC(Cc1cccs1)NC(=O)c1cccc(Cl)c1", "note": "(centres undefined)", "max response": "54.9% (active)"}
{"smiles": "Cc1nc2ccccc2c(=O)n1Cc1ccc([N+](=O)[O-])cc1", "max response": "-1.56% (inactive)"}
{"smiles": "CNC(=O)c1csc(-c2ccccc2)n1", "max response": "13.6% (active)"}
{"smiles": "CN1CCN(C(=O)C(=O)c2cn(CC(=O)N3CCCC3)c3ccccc23)CC1", "max response": "-2.55% (inactive)"}
{"smiles": "CCN(CC)P(=O)(Nc1ccc(SC(F)F)cc1)c1ccc(N(C)C)cc1NC(=O)c1ccco1", "note": "(centres undefined)", "max response": "11.5% (inactive)"}
{"smiles": "O=C1CCC(=O)N(c2ccccc2)N1", "max response": "4.98% (inactive)"}
{"smiles": "Cc1ccc(NC(=O)C2CCCN2S(=O)(=O)c2cccc3cccnc23)c(C)c1", "note": "(centres undefined)", "max response": "-1.86% (inactive)"}
{"smiles": "O=C(NCCc1ccc(Cl)cc1Cl)c1cc([N+](=O)[O-])c[nH]c1=O", "max response": "-5.02% (inactive)"}
{"smiles": "CC1CN/C(=C\\C(=O)c2ccc(Br)cc2)C(=O)N1", "note": "(centres undefined)", "max response": "106% (active)"}
{"smiles": "Cc1ccc(NC(=O)c2cc3ccccc3o2)cc1", "max response": "43.9% (active)"}
{"smiles": "O=C(NCCc1cccc(F)c1)C1CCCN(c2nc3ccccc3s2)C1", "note": "(centres undefined)", "max response": "-3.33% (inactive)"}
{"smiles": "CCn1c(-c2cc(OC)ccc2OC)csc1=Nc1c(C)n(C)n(-c2ccccc2)c1=O", "max response": "-0.97% (inactive)"}
{"smiles": "Cc1cccc2sc(N(CCCN(C)C)C(=O)CCS(=O)(=O)c3ccccc3)nc12", "max response": "8.46% (inactive)"}
{"smiles": "CCN(CC)C(=O)CSc1nc2ccccc2o1", "max response": "21.2% (active)"}
{"smiles": "COc1ccc(NC(=O)CSc2ccc(-c3ccco3)nn2)c(OC)c1", "max response": "9.5% (inactive)"}
{"smiles": "CC[C@@H]1Cc2cc(O)ccc2C2=C1c1ccc(O)cc1C[C@H]2CC", "max response": "-6.86% (inactive)"}
{"smiles": "O=C(N/C(=C\\c1ccc(O)cc1)C(=O)N1CCCCC1)c1ccccc1", "max response": "-0.421% (inactive)"}
{"smiles": "COc1ccc(CNC(=O)[C@H](Cc2c[nH]c3ccccc23)NC(C)=O)cc1OC", "max response": "-3.86% (inactive)"}
{"smiles": "C=CCN(CC=C)C(=O)COC(=O)c1n[nH]c2ccccc12", "max response": "-0.5% (inactive)"}
{"smiles": "OC(CNC1CCCC1)COc1ccc(F)cc1", "note": "(centres undefined)", "max response": "-1.08% (inactive)"}
{"smiles": "O=C(O)Cc1ccc(NC(=O)Nc2cccc3ccccc23)cc1", "max response": "0.207% (inactive)"}
{"smiles": "CCCOc1ccc(Cc2c(Cl)nc(SC)nc2NC)cc1", "max response": "-0.737% (inactive)"}
{"smiles": "Cc1cccc(OC(=O)c2sc3ncn(C)c(=O)c3c2C)c1", "max response": "32.8% (active)"}
{"smiles": "CC(=O)Nc1ccn(Cc2c(F)cccc2Cl)n1", "max response": "18.4% (active)"}
{"smiles": "CNC(=O)[C@]1(C(F)(F)F)C[C@H](CCc2ccccc2)CCCO1", "max response": "3.47% (inactive)"}
{"smiles": "O=C(c1ccccc1F)N(Cc1ccccc1)Cc1ccccc1", "max response": "-2.08% (inactive)"}
{"smiles": "CCOC(=O)C1(CCOc2ccccc2)CCN(Cc2ccc(C#CCCO)cc2)CC1", "max response": "-3.24% (inactive)"}
{"smiles": "CCN(CC)CCNC(=O)c1sc2ncn(CC(=O)Nc3ccc(C)c(Cl)c3)c(=O)c2c1C", "max response": "-6.12% (inactive)"}
{"smiles": "Cc1cc(Cl)ccc1OCCCC(=O)NCc1ccncc1", "max response": "2.81% (inactive)"}
{"smiles": "CC(C)n1cnc2c(Nc3cccc(Cl)c3)nc(N(CCO)CCCO)nc21", "max response": "-7.35% (inactive)"}
{"smiles": "CCc1ccc(OCC(=O)NCC(c2ccc(Cl)cc2)N2CCCCC2)cc1", "note": "(centres undefined)", "max response": "-2.84% (inactive)"}
{"smiles": "COc1ccc(NC(=O)c2sc3nc(C)nc(N4CCN(c5ccccn5)CC4)c3c2C)c(OC)c1", "max response": "-5.96% (inactive)"}
{"smiles": "Cc1ccc(C2=Nc3c(ccc4ccccc34)C(c3ccncc3)=NN2)cc1", "max response": "1.6% (inactive)"}
{"smiles": "CCOc1ccc(-n2c(SCC(=O)Nc3cc(C(=O)O)ccc3Cl)nc3ccccc3c2=O)cc1", "max response": "-4.94% (inactive)"}
{"smiles": "Cc1ccc(-c2nc(-c3ccncc3)no2)c(C)c1", "max response": "43.8% (active)"}
{"smiles": "CC(C)(C)C1CCC(OC(=O)CCC(=O)Nc2ccccc2)CC1", "note": "(centres undefined)", "max response": "4.12% (inactive)"}
{"smiles": "COc1ccc(C(=O)NCCSc2ccccc2C)cc1", "max response": "46% (active)"}
